From PubChem BioAssay (NCI)
About 83,000 compounds went through this panel and 20% of them were active in at least one assay; those are over-represented in the sample as a whole.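 In brief: 96-well plates, 48 h treatment, single concentration, percent growth endpoint.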 The source made the active and inactive calls. How the source made its calls: active means growth percent below 10; inactive means the rest.

Legend:
Test in all cases: NCI-60 one-dose screen, 48 h (100 = growth as untreated, 0 = no growth, -100 = all killed)
Settings in all cases: 10 µM unless noted
NCI-H23 lung = system: NCI-H23 lung
NCI-H226 lung = system: NCI-H226 lung
NCI-H322M lung = system: NCI-H322M lung
HOP-62 NSCLC = system: HOP-62 NSCLC
NCI-H460 lung = system: NCI-H460 lung
HOP-92 NSCLC = system: HOP-92 NSCLC
NCI-H522 lung = system: NCI-H522 lung
A549/ATCC NSCLC = system: A549/ATCC NSCLC
786-0 renal = system: 786-0 renal
COLO 205 colon = system: COLO 205 colon
DU-145 prostate = system: DU-145 prostate
K-562 leukemia = system: K-562 leukemia
MALME-3M melanoma = system: MALME-3M melanoma
MDA-MB-231 breast = system: MDA-MB-231 breast
RXF 393 renal = system: RXF 393 renal
SF-268 CNS = system: SF-268 CNS
SF-295 CNS = system: SF-295 CNS
SF-539 CNS = system: SF-539 CNS
UACC-257 melanoma = system: UACC-257 melanoma
M14 melanoma = system: M14 melanoma

Measured: growth

CN1CCN(CC(O)COc2c(Br)c(Br)c(Br)c3c2OC(C)(C)C3)CC1 (stereo not given)
inactive: NCI-H23 lung 82.4% | NCI-H226 lung 99.2% | NCI-H322M lung 73% | HOP-62 NSCLC 16.4% | NCI-H460 lung 23% | NCI-H522 lung 42.6% | A549/ATCC NSCLC 63.6% | 786-0 renal 11.8% | DU-145 prostate 89.9% | MDA-MB-231 breast 49.7% | RXF 393 renal 29.4% | SF-268 CNS 63.8% | SF-295 CNS 38.7% | SF-539 CNS 58.3% | UACC-257 melanoma 99.9%
active: HOP-92 NSCLC -3.44% | COLO 205 colon -45.3% | K-562 leukemia -16.5% | MALME-3M melanoma -36.9% | M14 melanoma -53.5%

Cc1ccc(-c2cn3cc([N+](=O)[O-])ccc3n2)cc1
inactive: NCI-H23 lung 83.5% | NCI-H226 lung 72.2% | NCI-H322M lung 95.9% | HOP-62 NSCLC 91.4% | NCI-H460 lung 97.6% | HOP-92 NSCLC 110% | NCI-H522 lung 71.3% | A549/ATCC NSCLC 85.5% | 786-0 renal 91.9% | COLO 205 colon 94.4% | DU-145 prostate 68.8% | K-562 leukemia 82% | MALME-3M melanoma 103% | MDA-MB-231 breast 79.1% | RXF 393 renal 90.4% | SF-268 CNS 77.3% | SF-295 CNS 101% | SF-539 CNS 91.2% | UACC-257 melanoma 87.4% | M14 melanoma 72.5%

Cc1c(F)cccc1NC(=O)c1sc2nc3c(cc2c1N)CCCCC3
inactive: NCI-H23 lung 79.6% | NCI-H226 lung 56.8% | NCI-H322M lung 85.8% | HOP-62 NSCLC 50.3% | NCI-H460 lung 56.7% | HOP-92 NSCLC 70.5% | NCI-H522 lung 20% | A549/ATCC NSCLC 73.9% | 786-0 renal 75.7% | COLO 205 colon 74.2% | DU-145 prostate 69.1% | K-562 leukemia 12.5% | MALME-3M melanoma 55% | MDA-MB-231 breast 83.6% | RXF 393 renal 69.5% | SF-268 CNS 83.4% | SF-295 CNS 55.3% | SF-539 CNS 66.9% | UACC-257 melanoma 52.3% | M14 melanoma 28.2%

COc1cc(/C=C2/Oc3cc4occc4c(OC)c3C2=O)ccc1OCC(=O)Nc1ccncc1
inactive: NCI-H23 lung 94.1% | NCI-H226 lung 95% | NCI-H322M lung 97.3% | HOP-62 NSCLC 85.7% | NCI-H460 lung 104% | HOP-92 NSCLC 97.4% | NCI-H522 lung 85.4% | A549/ATCC NSCLC 101% | 786-0 renal 101% | COLO 205 colon 107% | DU-145 prostate 112% | K-562 leukemia 107% | MALME-3M melanoma 110% | MDA-MB-231 breast 89.9% | RXF 393 renal 118% | SF-268 CNS 105% | SF-295 CNS 107% | SF-539 CNS 97% | UACC-257 melanoma 104% | M14 melanoma 98.8%

COc1cc(C(=O)C[n+]2ccccc2)ccc1OC(C)=O
inactive: NCI-H23 lung 106% | NCI-H226 lung 96.3% | NCI-H322M lung 106% | HOP-62 NSCLC 94.6% | NCI-H460 lung 99% | HOP-92 NSCLC 91.5% | NCI-H522 lung 98% | A549/ATCC NSCLC 98.3% | 786-0 renal 90.9% | COLO 205 colon 104% | DU-145 prostate 106% | K-562 leukemia 101% | MALME-3M melanoma 105% | MDA-MB-231 breast 102% | RXF 393 renal 92% | SF-268 CNS 98.4% | SF-295 CNS 97.4% | SF-539 CNS 94.3% | UACC-257 melanoma 95.4% | M14 melanoma 94.9%

O=[N+]([O-])c1cccc(C2c3ccccc3Oc3ccccc32)c1
inactive: NCI-H23 lung 94.6% | NCI-H226 lung 84.1% | NCI-H322M lung 83.6% | HOP-62 NSCLC 85.4% | NCI-H460 lung 88.1% | HOP-92 NSCLC 81% | NCI-H522 lung 80.8% | A549/ATCC NSCLC 87.4% | 786-0 renal 99.9% | COLO 205 colon 90.3% | DU-145 prostate 101% | K-562 leukemia 65.7% | MALME-3M melanoma 101% | MDA-MB-231 breast 92% | RXF 393 renal 109% | SF-268 CNS 102% | SF-295 CNS 76.9% | SF-539 CNS 112% | UACC-257 melanoma 104% | M14 melanoma 110%

COc1ccc2c(c1)nnc1c3cccnc3[nH]c21
inactive: NCI-H23 lung 25.5% | NCI-H226 lung 19.7% | NCI-H322M lung 43.3% | A549/ATCC NSCLC 40.8% | MALME-3M melanoma 11.4% | SF-295 CNS 39.8% | UACC-257 melanoma 33.5%
active: HOP-62 NSCLC 6.44% | NCI-H460 lung -49.4% | HOP-92 NSCLC -36.5% | NCI-H522 lung -34.4% | 786-0 renal -37.2% | COLO 205 colon -62.3% | DU-145 prostate -18.3% | K-562 leukemia -41.1% | MDA-MB-231 breast 0.316% | RXF 393 renal -67.2% | SF-268 CNS -24.8% | SF-539 CNS -48.7% | M14 melanoma 4.79%

CCCCNc1cc(C(=O)O)cc(S(N)(=O)=O)c1Oc1ccccc1
inactive: NCI-H23 lung 102% | NCI-H226 lung 91% | NCI-H322M lung 101% | HOP-62 NSCLC 101% | NCI-H460 lung 104% | HOP-92 NSCLC 81% | NCI-H522 lung 102% | A549/ATCC NSCLC 105% | 786-0 renal 103% | COLO 205 colon 98.6% | DU-145 prostate 110% | K-562 leukemia 98.2% | MALME-3M melanoma 96.2% | MDA-MB-231 breast 122% | RXF 393 renal 91.1% | SF-268 CNS 105% | SF-295 CNS 102% | SF-539 CNS 105% | UACC-257 melanoma 105% | M14 melanoma 109%

CC(Cl)(CCl)CS(=O)(=O)c1ccc(Cl)cc1 (stereo not given)
inactive: NCI-H23 lung 101% | NCI-H226 lung 92.6% | NCI-H322M lung 100% | HOP-62 NSCLC 94.8% | NCI-H460 lung 107% | HOP-92 NSCLC 90% | NCI-H522 lung 92.9% | A549/ATCC NSCLC 88.9% | 786-0 renal 102% | COLO 205 colon 106% | DU-145 prostate 108% | K-562 leukemia 105% | MALME-3M melanoma 114% | MDA-MB-231 breast 96.5% | RXF 393 renal 93.1% | SF-268 CNS 101% | SF-295 CNS 100% | SF-539 CNS 107% | UACC-257 melanoma 86.7% | M14 melanoma 104%

Cc1nc(-c2ccc(Cl)cc2)ccc1NC(=O)Nc1cccc(C(F)(F)F)c1
inactive: NCI-H23 lung 95.6% | NCI-H226 lung 97.9% | NCI-H322M lung 109% | HOP-62 NSCLC 109% | NCI-H460 lung 64.5% | HOP-92 NSCLC 96.4% | NCI-H522 lung 52.9% | A549/ATCC NSCLC 93.1% | 786-0 renal 101% | COLO 205 colon 121% | DU-145 prostate 97.6% | K-562 leukemia 80.6% | MALME-3M melanoma 126% | MDA-MB-231 breast 115% | RXF 393 renal 104% | SF-268 CNS 98.4% | SF-295 CNS 98.4% | SF-539 CNS 94.1% | UACC-257 melanoma 98.9% | M14 melanoma 101%

Cc1cn(-c2cc(C(=O)Nc3cccc(-n4ccc5c(NC(=O)c6ccccc6)nccc54)c3)cc(C(F)(F)F)c2)cn1
active: NCI-H460 lung -13.3% | HOP-92 NSCLC -6.29% | NCI-H522 lung -7.45% | A549/ATCC NSCLC -19% | 786-0 renal -70.6% | COLO 205 colon -20.1% | DU-145 prostate -9.55% | K-562 leukemia 4.74% | MDA-MB-231 breast 4% | RXF 393 renal -89.8% | SF-295 CNS -12.3% | SF-539 CNS -12.1%
inactive: NCI-H23 lung 22.5% | NCI-H226 lung 33.8% | NCI-H322M lung 32.9% | HOP-62 NSCLC 31.5% | MALME-3M melanoma 25.2% | SF-268 CNS 12% | UACC-257 melanoma 40.6% | M14 melanoma 11.9%

Cc1cc(C)c(O)c(C(=O)CC(Br)C(=O)O)c1 (stereo not given)
inactive: NCI-H23 lung 96.4% | NCI-H226 lung 106% | NCI-H322M lung 101% | HOP-62 NSCLC 106% | NCI-H460 lung 108% | HOP-92 NSCLC 88.1% | NCI-H522 lung 81.7% | A549/ATCC NSCLC 99.3% | 786-0 renal 86.2% | COLO 205 colon 116% | DU-145 prostate 95.3% | K-562 leukemia 84.5% | MALME-3M melanoma 111% | MDA-MB-231 breast 121% | RXF 393 renal 119% | SF-268 CNS 95.9% | SF-295 CNS 101% | SF-539 CNS 91.2% | UACC-257 melanoma 96.2% | M14 melanoma 95.1%

COc1ccc(-c2nn(-c3ccc(NC(=O)c4cc(Cl)cc(Cl)c4)cc3)cc2-c2ccncc2)cc1Cl
active: 786-0 renal 3.68% | RXF 393 renal -66.8% | SF-295 CNS -28.5%
inactive: NCI-H23 lung 83.7% | NCI-H226 lung 98.4% | NCI-H322M lung 88.6% | HOP-62 NSCLC 59.9% | NCI-H460 lung 38.3% | HOP-92 NSCLC 84.6% | NCI-H522 lung 87.6% | A549/ATCC NSCLC 53.1% | COLO 205 colon 46.9% | DU-145 prostate 76.6% | K-562 leukemia 12% | MALME-3M melanoma 89.9% | MDA-MB-231 breast 25.1% | SF-268 CNS 63.5% | SF-539 CNS 47.8% | UACC-257 melanoma 85% | M14 melanoma 42.9%
